HT1080-NT tox: kills 2HG-producing HT-1080-NT fibrosarcoma cells. actives 1.6% (n = 360,000). Potency, µM (doses to about 46.1 µM), without a hit: at the top dose activity, negative = less viability, hits mostly cytotoxic. AID 686970. HT-1080-NT fibrosarcoma viability, CellTiter-Glo ATP luminescence, 48 h;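 note: NT is the 2HG producing partner of a matched IDH1 knockdown line; potency is the fitted concentration of half-maximal effect; 0% = DMSO-treated cells and -100% = media-only wells without cells; nearly all actives have a fitted effect of over 55% in size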
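Read-out is CellTiter-Glo luminescence after 10 minutes at room temperature, following 48 hours' compound treatment of HT-1080-NT cells (750 cells/well, RPMI, 5% FBS, 37 degrees C).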
TDP1 cell CPT: DT40-hTDP1 cell growth loss with CPT | chicken DT40 Tdp1-/-;hTDP1 cells + 20 nM CPT, ATP luminescence, 48 h | Potency, µM (highest dose often 46.2 µM), for the others: at the highest dose activity change, negative = growth inhibition, hits mostly inhibitors | actives 12% (n = 420,000); note: potency is the fitted concentration of half-maximal effect; nearly all actives have a fitted effect of over 55% in size
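Cell growth measured by CellTiter-Glo luminescence after a minimum 48 h, 37 C compound exposure with 20 nM CPT in Tdp1-knockout DT40 cells stably expressing hTDP1, seeded 400/well; qHTS titration format.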
DT40 TDP1 no CPT: qHTS for Inhibitors of human tyrosyl-DNA phosphodiesterase 1 (TDP1): qHTS in cells in absence of CPT; DT40 Tdp1-/- hTDP1 cells, no CPT, ATP luminescence, 48 h; Potency, µM (titrated, usually from 46.2 µM), for inactives: at the highest dose activity change, negative = growth inhibition, actives largely listed as inhibitors; actives 15% (n = 420,000); AID 686978, 2013; note: potency is the fitted concentration of half-maximal effect; nearly all actives have a fitted effect of over 55% in size
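Readout: luminescence from CellTiter-Glo after 30 min in the dark at RT. Cells: DT40 Tdp1-/- with stable hTDP1, 400/well. Exposure: compounds alone, ≥48 hr, 37 °C.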
IL1B secr inh: inflammasome signaling inhibition, IL-1 beta readout. THP-1 LPS/ATP IL-1B secretion, AlphaLISA, 16 h; active compounds read low. activity change, % at 57.5 µM. actives 4.7% (n = 360,000). AID 743279; in the data active = activity change below about -50%; inconclusive = mostly about -30% to -49%
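Secreted IL-1B measured by AlphaLISA bead assay after 16 h compound exposure of THP-1 cells; compounds (final up to 57.5 uM) added 1 h before LPS (250 ng/mL) and ATP (1.25 mM) stimulation; lower signal means less secretion.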
HT1080 IDH1KD tx: kills HT-1080 cells with IDH1 knockdown; HT-1080 IDH1 knockdown viability, ATP luminescence, 48 h; actives 2% (n = 360,000); Potency, µM (doses to about 46.1 µM), inactives show at the highest dose activity, negative = toxicity, hits mostly cytotoxic;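 note: potency is the fitted concentration of half-maximal effect; 0% = DMSO wells and -100% = cell-free medium wells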
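CellTiter-Glo luminescence after 48 h compound exposure at 37 degrees C of IDH1-knockdown HT-1080 cells in 5% FBS RPMI. %Activity scaled between DMSO wells and cell-free media wells, with curves fitted and assigned curve classes.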
* marks the source's active call; other numbers are inactive results; u = inconclusive; x = no result given. In the library only some 19% were active in any assay of this set; here they are far more common. Unless noted, calls come from the whole dose curve; as a rule, active = well fitted curve in the direction sought with a large enough effect; inconclusive = small, poorly fitted or top-dose-only effect, or another doubt; inactive = no such curve, though single readings can be large; an effect the other way counts as inactive or inconclusive. Unless noted, % is set by controls: 0 for no effect and ±100 for the full control effect.

SMILES	HT1080-NT tox	TDP1 cell CPT	DT40 TDP1 no CPT	IL1B secr inh	HT1080 IDH1KD tx
C=CC[N@@+]12CC[C@]34c5ccccc5N5/C=C6\C7N(/C=C(\C53)[C@@H](C[C@@H]41)/C(=C/CO)C2)c1ccccc1[C@@]71CC[N@@+]2(CC=C)C/C(=C\CO)[C@@H]6C[C@@H]12 (stereo partly specified)	u	1%	11%	-1	6%
CN(CC(=O)Nc1cccc(F)c1)C(=O)CCc1nc2sc3c(c2c(=O)[nH]1)CCCC3	-13%	u	u	64	-5%
CCN(CC)C(=O)[C@H]1C[C@H](CC(=O)NC/C=C(\C)CCC=C(C)C)C(=O)N2CCc3c([nH]c4cc(-c5ccco5)ccc34)[C@]12C	u	u	u	-65*	u
NC(CO)C(=O)NNCc1ccc(O)c(O)c1O (stereo unspecified)	12%	3.7µM*	4.6µM*	13	-2%
NC(=O)CC(NC(=O)c1ccccc1)c1ccc(N2CCN(c3ccccn3)CC2)c([N+](=O)[O-])c1 (stereo unspecified)	9%	21µM*	21µM*	2	12%
OC(c1cccc(F)c1)c1ncc(-c2ccc3ccccc3c2)[nH]1 (stereo unspecified)	u	u	u	13	-25%
c1ccc(NNC2=NCCCCC2)cc1	u	-17%	-41%	-11	4.1µM*
NC(c1ccccc1)c1csc(Nc2ccc(C(=O)NCCCO)cn2)n1 (stereo unspecified)	5%	-18%	2%	7	0%
Cc1ccc(C(=O)NC(=S)Nc2ccc(S(=O)(=O)N3CCN(C)CC3)cc2)cc1	-11%	16µM*	21µM*	-6	0%
CS(=O)(=O)c1nc(-c2ccc(F)cc2)cc(C(F)(F)F)n1	21µM*	1.3µM*	1.8µM*	-103*	8.2µM*
Cc1csc(SCC(=O)N2CCOc3ccc(C(O)C4CCCCC4)cc3C2)n1 (stereo unspecified)	x	u	21µM*	x	x
O=[N+]([O-])c1ccc(N2CCCCC2)nc1N1CCCCC1	13%	u	21µM*	-2	u
Cc1ccccc1C(=O)N1CC/C(=N\OS(=O)(=O)O)c2ccc(Cl)cc21	x	-24%	-3%	x	x
Cc1ccc(CNC(=O)c2cc(C3CC3)nc3c2c(C)nn3-c2cccc(Cl)c2C)cc1	x	-8%	-23%	x	x
CCCN(CCC)c1ccc(/C=C/c2ccc3cc(OCC)ccc3n2)cc1	8%	u	23µM*	3	15%
CCCCNC(=O)CSc1nnc(Cc2ccc(Cl)c(Cl)c2)c(=O)[nH]1	-3%	-9%	20%	-1	2%
CC(Nc1nc(-c2cccnc2)nc2ccccc12)c1ccccc1 (stereo unspecified)	-20%	u	u	31	-17%
CCOC(=O)c1ccc(N(C(=O)c2ccco2)C(C(=O)NC2CCCC2)c2ccncc2)cc1 (stereo unspecified)	15%	-17%	u	-3	-4%
COc1ccc(S(=O)(=O)Nc2ccccc2OC)cc1NC(=O)CC1CC2CCC1C2 (stereo unspecified)	-12%	u	16µM*	2	-9%
Cc1cccc(CN2CCC(C(=O)Nc3cccc(-c4cccc(F)c4)c3)CC2)n1	u	8.2µM*	2.9µM*	u	u
O=C(COc1ccc2c3c(c(=O)oc2c1)CCCC3)N1CCN(c2ccc(F)cc2)CC1	13%	23µM*	u	7	4%
Cc1ccc(S(=O)(=O)N2CCCc3cc(NS(=O)(=O)c4ccc(F)cc4)ccc32)cc1	x	u	18µM*	x	x
COC(=O)c1ccc(NC(=O)c2cc3sccc3n2C)cc1	-5%	29µM*	u	6	-1%
COc1ccccc1C(=O)CC(=O)C(=O)Nc1cccc([N+](=O)[O-])c1C	u	16µM*	12µM*	-28	u
COc1ccc2cc(-c3ccon3)ccc2c1	28%	-18%	2%	-6	15%
CCCSc1nnc2c(n1)OC(c1ccc(OCC(=O)O)cc1)Nc1ccccc1-2 (stereo unspecified)	x	-19%	-1%	x	x
CCOC(=O)c1c(C)oc2nc(C)nc(N3CCN(c4cccc(C)c4C)CC3)c12	x	21µM*	18µM*	x	x
O/N=C/c1cc(Br)ccc1OCc1ccccc1F	-18%	-5%	-19%	-63*	u
COc1ccc(/C=C/C(=O)c2c(C)cc(C)[nH]c2=O)c2ccccc12	u	u	u	-99*	12µM*

Compound activity from PubChem BioAssay.
